VACV Venus inh = vaccinia inhibition (Venus reporter); Vaccinia virus Venus reporter expression, fluorescence; Potency, µM (highest dose often 36.5 µM), without a hit: top-dose activity change, negative = inhibition, actives largely listed as inhibitors; 0.46% of 330,000 active; calls by dose curve; tested in A549 cells; further: nearly all actives have a fitted effect of over 30% in size
HCV inhibitor = inhibitors of hepatitis C virus infection; Huh7.5.1 HCVcc-Cre infection, luciferase reporter, 44 h; Potency, µM (top dose mostly 41.8 µM), for inactives: at the highest dose activity change, negative = inhibition, usual class: inhibitors; 3.4% of 340,000 active; AID 651820; active means well fitted inhibition curve with a large enough effect; inconclusive means small, poorly fitted or top-dose-only effect, or another doubt; inactive means no such curve, though single readings can be large or run the other way
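After 44 h co-culture of compound, cells and HCVcc-Cre (~0.5 moi), substrate is added for 15 min at room temperature and luciferase measured over 15 sec. Cells were seeded at 1,000/well and pre-cultured 4 h.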
VACV mCherry inh = inhibitors of vaccinia virus infection (mCherry reporter signal). Vaccinia virus mCherry reporter infection, fluorescence. Potency, µM (titrated, usually from 36.5 µM), inactives show at the top dose activity change, negative = inhibition, hits mostly inhibitors. 0.63% of 310,000 active; calls by dose curve; tested in A549 cells; further: nearly all actives have a fitted effect of over 35% in size
Lassa entry inh = Lassa virus entry inhibition; AID 540256; Potency, µM (highest dose often 37.9 µM), for the others: at the highest dose activity change, negative = inhibition, most hits filed as inhibitors; Lassa virus pseudotype entry inhibition, cell reporter; 1.2% of 300,000 active; calls by dose curve; tested in HEK293 cells; further: nearly all actives have a fitted effect of over 50% in size
Marburg entry inh = inhibitors of Marburg virus binding or cell entry; Marburg virus pseudotyped entry inhibition, cell reporter; Potency, µM (titrated, usually from 37.8 µM), inactives show at the highest dose activity change, negative = inhibition, hits mostly inhibitors; 1.8% of 300,000 active; AID 540276; calls by dose curve; tested in HEK293 cells
* hit, by the source's call; i = inactive; ? = inconclusive; / = no result given; ! = a repeat was not active; [ ] = remark or other dose. The list is not random: actives were taken first. Their share in the collection is about 4.6%. On the % scale 0 is the no-effect control and ±100 the full control effect; potency means the concentration at half of the fitted maximal effect.

SMILES	VACV Venus inh	HCV inhibitor	VACV mCherry inh	Lassa entry inh	Marburg entry inh
O=[N+]([O-])c1ccc2c(c1)C=CC2	-10%	/	-13%	/	/
Cc1cc(C)cc(N(C(=O)Cc2cccs2)C(C(=O)NC2CCCCC2)c2ccccn2)c1 (stereo unspecified)	/	-20%	/	16%	-19%
CSc1ccc(/C=C/c2ccnc3ccccc23)cc1	4%	/	-6%	/	/
COc1ccc(CCNC(=O)[C@H](C)N2C(=O)N3CCc4c([nH]c5ccccc45)[C@@]3(C)C2=O)cc1	-25%	4.5µM*	-4%	/	/
COCCN1C(=O)Cc2c1nc(N)c1c(N)nc(N3CCN(c4ccc(F)cc4)CC3)c(C#N)c21	/	-25%	/	/	/
O=C(Nc1cnn(C23CC4CC(CC(C4)C2)C3)c1)c1cnn2c(C(F)(F)F)cc(-c3ccco3)nc12	-4%	11µM*!	i	?	?
CC(=O)CCc1ccc2oc(C(=O)O)c(C)c2c1	14%	19%	/	23%	10%
COc1ccc(-c2sc3ccc(N4CCOCC4)cc3c2C#CC2(O)CCCCC2)cc1	?	2.8µM*	?	/	/
O=c1cc(-c2ccccc2)oc2ccc(Cl)cc12	-8%	-12%	8%	?	-6%
Cn1c2ccccc2c(=O)c2ccc(C#CC3(O)CCCCC3)cc21	-26%	10µM*	i	/	/
CCN(CC(=O)Nc1cc(OC)ccc1OC)Cc1nc2ccccc2c(=O)[nH]1	0%	-28%	-14%	6%	-16%
CCC(=NCc1ccc(F)cc1)c1c(O)n(C)c(=O)n(C)c1=O	/	10µM*	/	-5%	?
c1ccc(-c2ncc3c(ccc4ccccc43)n2)cc1	-10%	3%	-25%	3.5µM*	?
Cc1ccc(CNC(=O)c2ccc(CSCc3ccccc3C)o2)cc1	-11%	/	2%	?	/
Cc1ccc(S(=O)(=O)Nc2ccc3nc(N)sc3c2)cc1	/	13µM*	/	-8%	-26%
C=CCCN1C(=O)NC(c2ccccc2)C(C(=O)OC)=C1C (stereo unspecified)	/	/	/	/	-16%[14.2 µM]
Cc1ccc(CN2CCSc3ccc(C(=O)NCc4cccnc4)cc32)cc1	/	25µM*	/	/	/
O=C(O)CSc1nc(-c2cccs2)cc(C(F)(F)F)n1	6%	-22%	6%	9%	?
CC(N)Cc1c[nH]c2ccc(O)cc12 (stereo unspecified)	-9%	-11%	-11%	17%	?
NNC(=O)C1CC1c1ccc(Cl)cc1 (stereo unspecified)	-9%	-14%	-19%	2.6µM*	0%
CCN(CC(=O)NCc1ccc(Cl)cc1)C(=O)c1oc2ccccc2c1C	-10%	-28%	i	-18%[46.1 µM]	?
Cc1ccc(S(=O)(=O)N2CCN(CC(=O)NC3CCCc4ccccc43)CC2)cc1C (stereo unspecified)	-5%	32µM*	-23%	-10%[46.1 µM]	?
CCN(CC)CCn1c(=N)n(CC(O)COc2cccc(C)c2)c2ccccc21 (stereo unspecified)	-23%	6.3µM*	?	?	?
O=C(/C=C/c1cccs1)NC(=S)NNC(=O)c1ccccc1O	-8%	22µM*	?	?	?
O=C(Nc1cccc(-c2cccc(F)c2)c1)C1CCN(C2CCOCC2)CC1	/	13µM*	/	/	/
SMILES	VACV Venus inh	HCV inhibitor	VACV mCherry inh	Lassa entry inh	Marburg entry inh
CC(C)NC(=O)c1ccc2c(=O)n(C3CCCC3)c(=S)[nH]c2c1	/	-8%	/	-11%	1%
Cc1ccc2nc(-c3ccc4c(c3)OCCO4)cn2c1	-18%	-10%	i	1µM*	?
CCN(CC)CCCN(C(=O)c1cccs1)c1nc(-c2ccc(OC)cc2)cs1	/	11µM*	/	?	?
COCCOCCOCCC(=O)N[C@@H]1C[C@@H]2CC[C@@]1(C)C2(C)C	/	/	/	/	-1%
CCc1ccc(C(=O)Nc2ccc(OC)c(S(=O)(=O)N3CCOCC3)c2)cc1	-20%	8.9µM*	-25%	-23%	2%[46.1 µM]
CC(C)(Oc1ccc(Cl)cc1)C(=O)Nc1nc2ccc(S(C)(=O)=O)cc2s1	-10%	/	i	18%[46.1 µM]	-13%[46.1 µM]
CCc1nn(C(C)C(=O)NC(C)CCc2ccco2)c(=O)c2cc3occc3n12 (stereo unspecified)	-15%	10µM*	/	2%	-12%
Cc1ccccc1C(=O)Nc1ccc(OCc2cc(=O)n3cccc(C)c3n2)cc1	-7%	/	-10%	-15%[46.1 µM]	/
CC(=O)OCCCNc1cc(SCc2ccco2)c2nonc2c1[N+](=O)[O-]	?	0%	11µM*	?	13µM*
O=C(NCC1(N2CCOCC2)CCCCC1)c1cnn(-c2nccc(-c3ccco3)n2)c1C1CC1	0%	/	-7%	/	/
Cc1cc(C(=O)N(Cc2cc3cc4c(cc3nc2N2CCOCC2)CCC4)CC2CCCO2)c(=O)[nH]c1C (stereo unspecified)	-19%	/	-6%	/	/
CCOc1ccc2nc3cc(N=Nc4ccc(N)nc4N)ccc3c(N)c2c1	-5%	11µM*	-1%	4%[46.1 µM]	-17%
O=C(N/N=C/C=C/c1ccccc1)c1ccncc1	6%	3%	-7%	?	-18%
Cc1ccc(CCNC(=O)c2ccc(CSCc3ccc(C)cc3)o2)cc1	-18%	/	i	-21%[46.1 µM]	/
O=C(NN=Cc1c(O)ccc2ccccc12)c1ccc2c(c1)OCO2	/	5µM*	/	/	/
O=c1cc(-c2ccco2)oc2c1ccc1ccccc12	-7%	?	-10%	?	9%
COc1cc(C(=O)Nc2sc3c(c2C(=O)O)CCC3)cc(OC)c1OC	0%	-13%	i	?	?
COc1ccc(-c2oc3ccccc3c2C#Cc2cncn2C)cc1	?	2.8µM*	?	/	/
CC(=O)N(Cc1ccc2c(c1)OCO2)Cc1cc2ccc(C)cc2nc1-c1cccc(C)c1	27%	/	-12%	/	/
COc1ccc(NC(=O)c2c(C)oc3ccc(O)c(CN4CCN(Cc5ccccc5)CC4)c23)cc1Cl	-25%	/	-11%	7.9µM*	?
COc1ccc(-c2csc3ncnc(N4CCN(S(=O)(=O)c5cccs5)CC4)c23)cc1	-12%	8.9µM*	i	?	?
C=C(C)Cn1c(N2CCN(c3ccc(OC)cc3)CC2)nc2c1c(=O)n(C)c(=O)n2C	-22%	?	-14%	?	?
Cc1ccc(NC(=O)c2ccc(=O)n(Cc3ccccc3C)c2)c(C)c1	-8%	/	-7%	12%[46.1 µM]	/
CCOc1ccc(CCN2C(=S)N([C@@H](Cc3ccc(O)cc3)CN3CCCC3CN3C(=S)NC[C@@H]3Cc3ccc(O)cc3)C[C@@H]2CC(C)C)cc1 (stereo partly specified)	?	4.5µM*	?	/	/
O=C(Nc1ccc(Cl)c(Cl)c1)OCc1cccnc1	/	22µM*	/	?	-18%
SMILES	VACV Venus inh	HCV inhibitor	VACV mCherry inh	Lassa entry inh	Marburg entry inh
COc1cccc([C@H]2Oc3ccc(OC)cc3C(=NOCC[C@@H]3C=C[C@H](OC(C)=O)[C@@H](COC(C)=O)O3)[C@H]2O)c1	/	/	/	?	-24%[14.2 µM]
COc1cc2c(cc1NC(=O)c1cccc(S(=O)(=O)N(C)C)c1)oc1ccccc12	?	1.4µM*	?	-37%	?
Cc1nn(CC(=O)NCCc2ccc(Cl)cc2)c(=O)c2cc3cc(F)ccc3n12	10%	/	-3%	/	2%[46.1 µM]
Cc1nc2ccc(NS(=O)(=O)c3ccc(F)c(F)c3)cc2s1	/	-11%	/	/	/
Cc1cc(N)n2nc(-c3ccccc3)cc2n1	-11%	-1%	?	?	8.9µM*
Cc1ccc(S(=O)(=O)N2CCOCC2)cc1NC(=O)COc1ccccc1Cc1ccccc1	-22%	13µM*	-19%	?	?
CCOC(=O)N1CCN(C(=O)Cc2c(C(=O)O)n(C)c3ccccc23)CC1	1%	3.5µM*	-14%	-2%	8%[46.1 µM]
CCN1CCN(Cc2c(O)ccc3oc(C)c(C(=O)Nc4ccc(OC)c(Cl)c4)c23)CC1	2%	/	-9%	?	?
CN(C)c1ccc(C=Nc2cnc3ccccc3c2)cc1	-16%	/	-16%	/	/
CC1CCC(C(C)C)C(OC(=O)CSc2nc(N)cc(=O)[nH]2)C1 (stereo unspecified)	/	?	/	4%	-6%

Screening results: PubChem, National Center for Advancing Translational Sciences (NCATS)
